We go through 44 molecules from PubChem BioAssay (Tox21).

Results filed as inconclusive are left out. Activity calls are given as the source filed them. Unless noted, calls come from the whole dose curve; as a rule, active = well fitted curve in the direction sought with a large enough effect in the repeat runs; inconclusive = weak or mixed curves; inactive = no such curve, though single readings can be large; an effect the other way counts as inactive or inconclusive.

A short description of experiment [1]: qHTS assay to identify small molecule antagonists of the estrogen related receptor (ERR) signaling pathway - cell viability counter screen (AID 1224818).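 Note: series mostly up to about 46 µM; viability measured after 17.5 h of compound exposure.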 Summed up:
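Cytotoxicity counter screen: fluorescence from CellTiter-Fluor, added after 17.5 h compound exposure at 37 C and read 30 min later. ERR cell line seeded at 2,000 cells/well, preincubated 6 h before dosing.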
Background: Quantitative high-throughput screening tests each substance at several concentrations.

Experiment [2] is described as follows: qHTS assay to identify small molecule antagonists of the estrogen related receptor (ERR) signaling pathway (AID 1224819; note: nearly all actives have a fitted effect of over 50% in size; note: potency is the fitted concentration of half-maximal effect). Summed up:
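LOPAC library screened for antagonism as reduced One-Glo luminescence in ERR reporter cells (2,000/well). Compounds were added after 6 h pre-incubation and left 18 h at 37C; reading followed a 30 min room-temperature reagent step.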

A short description of experiment [3]: qHTS assay to identify small molecule agonists of the estrogen related receptor (ERR) signaling pathway (AID 1224820). Note: potency is the fitted concentration of half-maximal effect. Summed up: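 An ERR cell line provided by NTP was seeded at 2,000 cells per well and allowed to settle for 6 h before compounds in DMSO were added. After 18 h at 37 C, luciferase activity was measured by One-Glo luminescence.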
Experiment [4] has as its system estrogen-related receptor alpha (ERRalpha) with PGC-1alpha coactivator, human. The experiment is described as follows: qHTS assay to identify small molecule antagonists of the estrogen related receptor signaling pathway with the pleiotropic PPARgamma coactivator (PGC) (AID 1224821; calls by dose curve; note: nearly all actives have a fitted effect of over 50% in size; note: potency is the fitted concentration of half-maximal effect). The gist of the method:
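A PGC/ERR cell line supplied by NTP is seeded, allowed 6 h at 37 C, and treated with test compounds in DMSO for 18 h. Signal is then measured as luciferase luminescence using One-Glo.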

Experiment [5] can be described thus: qHTS assay to identify small molecule antagonists of the estrogen related receptor signaling pathway with the pleiotropic PPARgamma coactivator (PGC) cell viability counter screen (AID 1224822; note: series mostly up to about 46 µM). The gist of the method: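 Viability counter-screen read by fluorescence intensity after 30 min with CellTiter-Fluor at 37 C; PGC/ERR reporter cells were exposed to compounds for 17.5 h at 37 C following a 6 h preincubation.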

A short description of experiment [6]: qHTS assay to identify small molecule agonists of the estrogen related receptor signaling pathway with the pleiotropic PPARgamma coactivator (PGC) (AID 1224823). Note: potency is the fitted concentration of half-maximal effect. The gist of the method:
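Compounds dissolved in DMSO are added by pin tool to PGC/ERR cells that have settled for 6 h, and incubation continues 18 h at 37 C. Reporter output is measured as One-Glo luminescence.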

A short description of experiment [7]: qHTS assay to identify small molecule antagonists of the estrogen related receptor (ERR) signaling pathway from Tox21 library - cell viability counter screen (AID 1224834). Note: nearly all actives have a fitted effect of over 30% in size. The gist of the method:
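CellTiter-Fluor fluorescence, read after 30 min at 37 C, measures viability of ERR cells. Cells plated at 2,000/well and incubated 6 h before pin-tool compound addition, then exposed 17.5 hours at 37 C.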

The target of experiment [8] is Luciferin 4-monooxygenase (Photinus pyralis) (UniProt P08659). The experiment is described as follows: qHTS assay to identify small molecule inhibitors of firefly luciferase (AID 1224835). Note: series mostly up to about 120 µM; nearly all actives have a fitted effect of over 25% in size. Summed up:
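Inhibition of purified Photinus luciferase is measured by luminescence. Substrate levels (D-luciferin, ATP) sit at their KM values. Each compound is tested in a concentration series.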

The nature of experiment [9]: qHTS assay to identify small molecule agonists of the constitutive androstane receptor (CAR) signaling pathway - cell viability counter screen (AID 1224836). Note: series mostly up to about 92 µM; nearly all actives have a fitted effect of over 45% in size. The gist of the method:
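Compound titrations (15 concentrations) went onto HepG2-CYP2B6-hCAR cells 4 h after seeding, alongside PK11195 at a final 0.75 uM; a 23 h, 37 C/5% CO2 incubation preceded CellTiter-Fluor viability measurement.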

Sequence of Luciferin 4-monooxygenase (Photinus pyralis) (P08659 whole entry, looked up): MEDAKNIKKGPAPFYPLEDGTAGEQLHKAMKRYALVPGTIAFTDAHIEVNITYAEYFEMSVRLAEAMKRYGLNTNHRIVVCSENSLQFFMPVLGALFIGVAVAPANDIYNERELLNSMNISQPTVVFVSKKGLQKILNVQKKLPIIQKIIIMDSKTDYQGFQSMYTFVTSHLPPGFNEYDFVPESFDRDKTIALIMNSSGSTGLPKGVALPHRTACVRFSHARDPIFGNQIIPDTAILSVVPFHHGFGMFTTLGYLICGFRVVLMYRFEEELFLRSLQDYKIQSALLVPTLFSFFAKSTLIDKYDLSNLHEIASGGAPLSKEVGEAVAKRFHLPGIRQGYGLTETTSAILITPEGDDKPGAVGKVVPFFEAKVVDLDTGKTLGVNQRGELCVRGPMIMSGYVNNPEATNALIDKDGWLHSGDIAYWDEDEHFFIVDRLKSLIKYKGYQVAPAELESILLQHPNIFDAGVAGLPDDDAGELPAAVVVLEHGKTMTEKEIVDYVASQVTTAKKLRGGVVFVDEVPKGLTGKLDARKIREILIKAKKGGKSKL

For `CNc1cc(NS(=O)(=O)c2ccc(N)cc2)nc(NC)n1`, the Potency entry in experiment [1], in experiment [2], in experiment [3], in experiment [4], in experiment [5] and in experiment [6] was “inactive” in each case.
As for `NC1CONC1=O` (stereo unspecified), the Potency entry in experiment [1], in experiment [2], in experiment [3], in [4], in experiment [5] and in experiment [6] was “inactive” each time.
As to `COc1ccccc1CN[C@@H]1CCCN[C@@H]1c1ccccc1`, the Potency entry in experiment [1], in experiment [2], in [3], in experiment [4], in [5] and in [6] was “inactive” throughout.
With `Nc1ccc(-c2ccc3ccccc3n2)cc1`, the Potency result in experiment [1], in experiment [2] and in experiment [4] was “inactive” in each case. Also, the Potency in experiment [3] is 2.46 µM (active); in [6] it was 1.96 µM (active).
Consider `O=c1c2ccccc2nc2n1CCc1c-2[nH]c2ccccc12`, for which the Potency result in experiment [1], in experiment [2] and in experiment [4] was “inactive” throughout. In addition, the Potency in experiment [3] is 2.28 µM (active); in experiment [6] it was 13.3 µM (active).
Regarding `NC(N)=NCCCCN=C(N)N`, the Potency result in experiment [1], in experiment [2], in [3], in experiment [4], in experiment [5] and in experiment [6] was “inactive” in each case.
As to `C=CC(N)CCC(=O)O` (stereo unspecified), the Potency entry in experiment [1], in experiment [2], in experiment [3], in experiment [4] and in experiment [6] was “inactive” each time.
Consider `NCCCCNCCCN`, for which the Potency result in [1], in experiment [2], in [3], in [4], in [5] and in experiment [6] was “inactive” throughout.
On to `COc1ccc2c(c1)c(CC(=O)O)c(C)n2Cc1ccc(Cl)cc1`, for which the Potency entry in experiment [1], in experiment [2], in experiment [3], in [4], in experiment [5] and in experiment [6] was “inactive” in each case.
Consider `CC(=O)SCC[N+](C)(C)C`, for which the Potency result in experiment [1], in [2], in [3], in experiment [4], in [5] and in experiment [6] was “inactive” throughout.
As to `NCCCCC(=O)O`, the Potency result in [1], in experiment [2], in [3], in [4], in [5] and in experiment [6] was “inactive” throughout.
Consider `c1ccc2occc2c1`, for which the Potency result in experiment [1], in experiment [2], in [3], in experiment [4], in experiment [5] and in [6] was “inactive” in each case. The Potency result in experiment [7], in experiment [8] and in [9] was “inactive” throughout.
Consider `CC1CCN=C(N)S1` (stereo unspecified), for which the Potency result in experiment [1], in experiment [2], in experiment [3], in experiment [4], in experiment [5] and in [6] was “inactive” in each case.
Consider `O=C(O)CCC(=O)N1CCCC1C(=O)O` (stereo unspecified), for which the Potency entry in experiment [1], in experiment [2], in experiment [3], in [4], in experiment [5] and in experiment [6] was “inactive” each time.
Take `O=S(=O)(c1cccc2c(Cl)cccc12)N1CCCNCC1`: the Potency entry in experiment [1], in [2], in experiment [3], in [4], in experiment [5] and in [6] was “inactive” each time.
Consider `O=C(c1ccc(OCCCc2cnc[nH]2)cc1)C1CC1`, for which the Potency entry in [1], in experiment [2], in experiment [3], in experiment [4], in [5] and in experiment [6] was “inactive” in each case.
With `CCCC(CCC)C(=O)OC1CC2CCC(C1)[N+]2(C)C` (stereo unspecified), the Potency result in [1], in experiment [2], in [3], in experiment [4], in experiment [5] and in experiment [6] was “inactive” throughout.
Take `CO/N=C(\C(=O)N[C@@H]1C(=O)N2C(C(=O)O)=C(CSc3nc(=O)c(O)nn3C)CSC12)c1csc(N)n1` (stereo partly specified): the Potency result in experiment [1], in experiment [2], in [3], in [4], in [5] and in experiment [6] was “inactive” each time.
For the molecule `COc1ccccc1N1CCN(CCCNc2c(C)c(=O)n(C)c(=O)n2C)CC1`, the Potency entry in experiment [1], in experiment [2], in experiment [3], in experiment [4], in experiment [5] and in experiment [6] was “inactive” each time.
Turning to `O=C(O)C1=CCCN(CCON=C(c2ccccc2)c2ccccc2)C1`, the Potency entry in experiment [1], in experiment [2], in [3], in experiment [4] and in experiment [6] was “inactive” throughout.
As to `CCOC(=O)C1=C(O)C(=O)N(Cc2ccccc2)C1`, the Potency entry in experiment [1], in [2], in experiment [3], in experiment [4], in experiment [5] and in [6] was “inactive” each time.
For the molecule `CC(N)(C(=O)O)c1ccc(C(=O)O)cc1` (stereo unspecified), the Potency entry in experiment [1], in [2], in experiment [3], in experiment [4], in experiment [5] and in experiment [6] was “inactive” throughout.
`Cn1c(=O)c2c(nc(/C=C/c3cccc(Cl)c3)n2C)n(C)c1=O`: the Potency entry in experiment [1], in experiment [2], in experiment [3], in experiment [4] and in experiment [6] was “inactive” each time.
Consider `Cn1ncc(S(=O)(=O)Cc2ccccc2)c(Br)c1=O`, for which the Potency entry in experiment [1], in experiment [2], in experiment [3], in [4] and in [6] was “inactive” each time.
For `CCCCCCCCc1ccc(-c2ccc(C(=O)O)cc2)cc1`, the Potency entry in [1], in experiment [2], in experiment [3], in experiment [4] and in experiment [6] was “inactive” each time.
`O=C(/C=C/c1ccc(O)cc1)c1ccc(O)cc1O`: the Potency result in [1], in experiment [2], in [3], in experiment [4], in experiment [5] and in experiment [6] was “inactive” each time.
Turning to `CCCC[C@@]1(C2CCCC2)Cc2cc(OCC(=O)O)c(Cl)c(Cl)c2C1=O`, the Potency result in experiment [1], in experiment [3] and in experiment [6] was “inactive” throughout. Moreover, the results for the Potency in experiment [2] and in experiment [4] were 11.4 µM (active) and 13.9 µM (active), respectively.
On to `CCCOC(=O)c1c(-c2ccccc2)nc(CC)c(C(=O)SCC)c1CCC`, for which the Potency entry in [1], in experiment [2], in experiment [3], in experiment [4], in experiment [5] and in experiment [6] was “inactive” in each case.
As for `CCn1c(=O)[nH]c2cc(Cl)c(Cl)cc21`, the Potency entry in experiment [1], in experiment [2], in experiment [3], in experiment [4] and in experiment [6] was “inactive” throughout.
For the molecule `COC1(C2=NCCN2)COc2ccccc2O1` (stereo unspecified), the Potency entry in experiment [1], in experiment [2], in [3], in experiment [4], in experiment [5] and in [6] was “inactive” throughout.
`CCCCCCCCCCCCCCCCCCN(CCCCCCCCCCCCCCCCCC)CCCN(CCO)CCO`: the Potency entry in [1], in [2], in experiment [3], in experiment [4], in experiment [5] and in experiment [6] was “inactive” each time.
Regarding `Nc1ncnc2n[nH]c(Nc3ccc(F)cc3)c12`, the Potency entry in experiment [1], in [2], in experiment [3], in experiment [4] and in experiment [5] was “inactive” each time. Moreover, the Potency in experiment [6] was 22.8 µM (active).
Consider `N#Cc1cc2nc(O)c(O)nc2cc1[N+](=O)[O-]`, for which the Potency result in experiment [1], in [2], in experiment [3], in experiment [4], in experiment [5] and in experiment [6] was “inactive” throughout.
Turning to `CC(C)(C=O)Cc1cc(C(C)(C)C)c(O)c(C(C)(C)C)c1`, the Potency result in experiment [1], in [2], in experiment [3], in experiment [4] and in [6] was “inactive” each time.
As for `C=CCN1CCc2cc(O)c(O)cc2C(c2ccccc2)C1` (stereo unspecified), the Potency entry in experiment [1], in experiment [2], in experiment [3], in experiment [4], in experiment [5] and in experiment [6] was “inactive” each time.
Consider `NCCSSCCN`, for which the Potency entry in experiment [1], in experiment [2], in [3], in experiment [4] and in experiment [6] was “inactive” in each case.
As for `Nc1ccc(-c2nc3ccc(-c4nc5ccc(N)cc5[nH]4)cc3[nH]2)cc1`, the Potency entry in [1], in [2], in [3], in experiment [4] and in [6] was “inactive” each time.
With `CC(C)(C)c1cc(/C=C(\C#N)C(N)=S)cc(C(C)(C)C)c1O`, the Potency result in [1], in experiment [3] and in [6] was “inactive” in each case. For the same molecule, the Potency in experiment [2] is 2.46 µM (active); in experiment [4], 2.11 µM (active).
With `NCCS(=O)O`, the Potency entry in experiment [1], in [2], in experiment [3], in experiment [4], in [5] and in experiment [6] was “inactive” each time.
On to `CCOC(=O)C12CC1/C(=N/O)c1ccccc1O2` (stereo unspecified), for which the Potency entry in experiment [1], in experiment [2], in experiment [3], in experiment [4], in [5] and in experiment [6] was “inactive” in each case.
Consider `O=C1/C(=C/c2ccsc2)CC/C1=C\c1cccs1`, for which the Potency result in experiment [1], in [2], in [4] and in experiment [5] was “inactive” throughout. Also, the Potency is 24.6 µM (active) in experiment [3] and 21.1 µM (active) in experiment [6].
With `C#CC(N)CCC(=O)O` (stereo unspecified), the Potency entry in experiment [1], in [2], in [3], in [4] and in [6] was “inactive” in each case.
Consider `O[Si](CCCN1CCCCC1)(c1ccc(F)cc1)C1CCCCC1` (stereo unspecified), for which the Potency entry in experiment [1], in experiment [2], in [3], in experiment [4] and in experiment [6] was “inactive” each time.
Regarding `N[C@H]1CONC1=O`, the Potency result in [1], in experiment [2], in [3], in [5] and in [6] was “inactive” each time.
